This is an account of results in PubChem BioAssay (NCATS).

Inconclusive results are not listed. The source made the active and inactive calls. Calls follow the shape of the dose curve; as a rule, active = well fitted curve in the direction sought with a large enough effect; inconclusive = small, poorly fitted or top-dose-only effect, or another doubt; inactive = no such curve, though single readings can be large; an effect the other way counts as inactive or inconclusive.

The nature of assay [1]: qHTS of pediatric cancer cell lines to identify multiple opportunities for drug repurposing: Confirmatory screen for SK-N-MC cells (AID 1347111).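 Also: cells exposed to compound for 48 h before the readout; nearly all actives have a fitted effect of over 70% in size.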 Also: potency is read from the fitted curve at half-maximal effect. The method in brief: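 Seed 500-1,000 cells/well; rest 5 h at 37 degrees C. Pin-transfer compounds, 11-point titration. Incubate 48 h. Add CellTiter-Glo, 15 min RT, read luminescence.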
The nature of assay [2]: qHTS of pediatric cancer cell lines to identify multiple opportunities for drug repurposing: Confirmatory screen for BT-12 cells (AID 1347112).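 Also: viability read after 48 h of compound exposure; nearly all actives have a fitted effect of over 55% in size.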 The method in brief: (§1)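 Cells (500-1,000/well) rested 5 h, then received compounds for 48 h; metabolically active cells were measured by CellTiter-Glo luminescence. Final concentrations spanned up to 46 µM (MIPE, 11-point) or 0.59 nM-46 µM (NPC, 8-point) in primary screens, 11-point in follow-ups.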

A short description of assay [3]: qHTS of pediatric cancer cell lines to identify multiple opportunities for drug repurposing: Confirmatory screen for LAN-5 cells (AID 1347113). Also: nearly all actives have a fitted effect of over 65% in size. The method in brief: as §1
On the technique in general: In qHTS, concentration-response curves come from the screen itself.

Assay [4] can be described thus: qHTS of pediatric cancer cell lines to identify multiple opportunities for drug repurposing: Confirmatory screen for DAOY cells (AID 1347114). Also: nearly all actives have a fitted effect of over 65% in size. In short, it runs like this: (§2)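 Viability measured as metabolically active cells via CellTiter-Glo luminescence following 48 hours of compound exposure, 11-point dilutions in confirmatory testing. 500-1,000 cells/well plated 5 hours before dosing; controls were DMSO and 2.3 µM bortezomib.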

A short description of assay [5]: qHTS of pediatric cancer cell lines to identify multiple opportunities for drug repurposing: Confirmatory screen for NB-EBc1 cells (AID 1347115).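 Also: cells exposed to compound for 48 h before the viability read; nearly all actives have a fitted effect of over 45% in size.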 The method in brief: as §1
A short description of assay [6]: qHTS of pediatric cancer cell lines to identify multiple opportunities for drug repurposing: Confirmatory screen for SJ-GBM2 cells (AID 1347116). Also: nearly all actives have a fitted effect of over 60% in size. In short, it runs like this: as §2
The nature of assay [7]: qHTS of pediatric cancer cell lines to identify multiple opportunities for drug repurposing: Confirmatory screen for TC32 cells (AID 1347118).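 Also: cells exposed to compound for 48 h before the read; nearly all actives have a fitted effect of over 65% in size.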 Also: potency is read from the fitted curve at half-maximal effect. In short, it runs like this:
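Measured quantity: luminescence from CellTiter-Glo, reflecting metabolically active TC32 cells following 48 h of compound. Curves came straight from multi-point titrations, with 8 or 11 points in primary and 11 in confirmatory screening.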

Assay [8] in a line: qHTS of pediatric cancer cell lines to identify multiple opportunities for drug repurposing: Confirmatory screen for MG 63 (6-TG R) cells (AID 1347119). Also: nearly all actives have a fitted effect of over 55% in size. Also: potency is read from the fitted curve at half-maximal effect. The method in brief:
as §1

The nature of assay [9]: qHTS of pediatric cancer cell lines to identify multiple opportunities for drug repurposing: Confirmatory screen for control Hh wild type fibroblast cells (AID 1347121). Also: nearly all actives have a fitted effect of over 70% in size. The method in brief: as §1
The nature of assay [10]: qHTS of pediatric cancer cell lines to identify multiple opportunities for drug repurposing: Confirmatory screen for U-2 OS cells (AID 1347122). Also: nearly all actives have a fitted effect of over 65% in size. The method in brief: as §1
The nature of assay [11]: qHTS of pediatric cancer cell lines to identify multiple opportunities for drug repurposing: Confirmatory screen for RD cells (AID 1347124). The method in brief:
as §1

Assay [12] is described as follows: qHTS of pediatric cancer cell lines to identify multiple opportunities for drug repurposing: Confirmatory screen for Rh18 cells (AID 1347125). Also: nearly all actives have a fitted effect of over 55% in size. Also: potency is read from the fitted curve at half-maximal effect. The method in brief:
as §1

A short description of assay [13]: qHTS of pediatric cancer cell lines to identify multiple opportunities for drug repurposing: Confirmatory screen for Rh30 cells (AID 1347126). Also: nearly all actives have a fitted effect of over 55% in size. In short, it runs like this:
as §1

The nature of assay [14]: qHTS of pediatric cancer cell lines to identify multiple opportunities for drug repurposing: Confirmatory screen for OHS-50 cells (AID 1347128). The method in brief: as §1
Assay [15] is described as follows: qHTS of pediatric cancer cell lines to identify multiple opportunities for drug repurposing: Confirmatory screen for SK-N-SH cells (AID 1347129).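 Also: cells exposed to compound for 48 h before viability read; nearly all actives have a fitted effect of over 60% in size.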 The method in brief: as §1
In assay [16] the target is N-terminal Xaa-Pro-Lys N-methyltransferase 1 (Homo sapiens) (UniProt Q9BV86). The assay can be described thus: qHTS Assay for Inhibitors of N-terminal methyltransferase 1 (NTMT1): LOPAC validation of the NTMT1 SAHH-coupled ThioGlo3 Assay (AID 1347143).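 Also: SAH from peptide methylation measured as thiol fluorescence via SAHH coupling and ThioGlo3; nearly all actives have a fitted effect of over 70% in size.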 Also: potency is read from the fitted curve at half-maximal effect. In short, it runs like this: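 Inhibition of NTMT1 methylation of peptide SPKRIA is followed by converting SAH with SAHH and labelling the released thiol with ThioGlo3. Plates are read at 340/450nm before and 30 min after reagent addition, both at room temperature.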
N-terminal Xaa-Pro-Lys N-methyltransferase 1 (Homo sapiens), sequence (Q9BV86 whole entry, looked up): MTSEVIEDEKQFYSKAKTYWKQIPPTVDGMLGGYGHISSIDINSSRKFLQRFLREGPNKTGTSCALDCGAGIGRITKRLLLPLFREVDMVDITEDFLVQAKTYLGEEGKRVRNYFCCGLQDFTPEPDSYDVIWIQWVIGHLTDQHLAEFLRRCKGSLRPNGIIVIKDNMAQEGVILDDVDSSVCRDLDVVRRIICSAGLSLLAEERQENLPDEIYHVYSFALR

The subject of assay [17] is Zika virus NS2B-NS3 protease (unlinked). The assay can be described thus: Optimization of GU AMC qHTS for Zika virus inhibitors: Unlinked NS2B-NS3 protease assay (AID 1347151). Also: nearly all actives have a fitted effect of over 80% in size. Also: potency is read from the fitted curve at half-maximal effect. The method in brief:
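Unlinked protease (25 nM final); buffer 10 mM Tris-HCl pH 8.0 + 0.01% Tween 20; AMC substrate; 15 min RT, dark; Δfluorescence normalized to no-inhibitor/no-enzyme controls; 4-parameter Hill fit.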

Assay [18] is described as follows: qHTS of pediatric cancer cell lines to identify multiple opportunities for drug repurposing: Confirmatory screen for A673 cells (AID 1347110). The method in brief:
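qHTS titration format: primary MIPE 0.78 nM-46 µM (11 pts), NPC 0.59 nM-46 µM; confirmation 11 pts. 48 h, CTG luminescence.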

Assay [19] in a line: qHTS of pediatric cancer cell lines to identify multiple opportunities for drug repurposing: Confirmatory screen for BT-37 cells (AID 1347117). The method in brief: as §1
A further assay has as its target Furin (Homo sapiens) (UniProt P09958). The assay can be described thus: Furin counterscreen qHTS for Zika virus inhibitors (AID 1347149). Also: potency is read from the fitted curve at half-maximal effect; nearly all actives have a fitted effect of over 70% in size. The method in brief: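 Fluorogenic cleavage of BOC-RVRR-AMC (2 microM final, Km ~15 µM) was monitored (ex 340, em 450 nm) at 37C after 15 min RT preincubation of 5 nM furin with compounds in HEPES pH 7.0 buffer with CaCl2 and Triton X-100. Percent inhibition was fitted to a 4-parameter Hill curve.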
(The purpose of a counterscreen is to sort out artefacts and off-target activity.)

Furin (Homo sapiens), sequence (P09958 whole entry, looked up): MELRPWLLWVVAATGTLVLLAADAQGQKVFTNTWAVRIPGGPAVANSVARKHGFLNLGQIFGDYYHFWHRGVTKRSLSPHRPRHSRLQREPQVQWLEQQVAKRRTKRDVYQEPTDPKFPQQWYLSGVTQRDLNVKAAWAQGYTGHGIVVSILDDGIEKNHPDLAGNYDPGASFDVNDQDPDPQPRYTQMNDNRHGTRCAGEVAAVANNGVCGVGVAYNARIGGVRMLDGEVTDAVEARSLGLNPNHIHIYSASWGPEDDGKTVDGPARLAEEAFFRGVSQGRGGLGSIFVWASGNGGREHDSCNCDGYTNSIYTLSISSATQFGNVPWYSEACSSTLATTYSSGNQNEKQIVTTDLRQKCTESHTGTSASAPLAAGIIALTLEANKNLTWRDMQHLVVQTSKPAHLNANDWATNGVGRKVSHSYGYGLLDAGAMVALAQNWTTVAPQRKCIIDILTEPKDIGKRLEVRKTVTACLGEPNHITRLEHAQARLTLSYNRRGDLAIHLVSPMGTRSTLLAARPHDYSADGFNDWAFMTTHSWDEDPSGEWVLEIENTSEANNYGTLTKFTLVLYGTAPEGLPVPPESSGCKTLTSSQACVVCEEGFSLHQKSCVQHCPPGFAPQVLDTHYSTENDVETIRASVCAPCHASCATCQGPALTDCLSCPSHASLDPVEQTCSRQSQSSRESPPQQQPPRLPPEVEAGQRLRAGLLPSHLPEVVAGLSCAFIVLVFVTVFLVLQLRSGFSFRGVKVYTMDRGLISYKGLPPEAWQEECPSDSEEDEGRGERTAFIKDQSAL

Turning to `Nc1nc2c(ncn2COCCO)c(=O)[nH]1`, the Potency result in [1], in assay [2], in [3], in assay [4], in [5] and in assay [6] was “inactive” in each case. Besides, the Potency result in [7], in [8], in assay [9], in assay [10], in assay [11] and in assay [12] was “inactive” each time. The Potency result in assay [13], in assay [14], in assay [15], in assay [16] and in [17] was “inactive” in each case.

`C1COC(NC(C2CC2)C2CC2)=N1`: the Potency result in [16] and in assay [17] was “inactive” in each case.

In the case of `CO[C@@H]1[C@H](N(C)C(=O)c2ccccc2)C[C@H]2O[C@]1(C)n1c3ccccc3c3c4c(c5c6ccccc6n2c5c31)C(=O)NC4`, the Potency entry in [18], in [4], in assay [9], in assay [10], in assay [13] and in assay [15] was “inactive” each time. Besides, the Potency in [12] is 4.14 µM (active).

As to `C#Cc1cccc(Nc2ncnc3cc(OCCOC)c(OCCOC)cc23)c1`, the Potency in assay [1] is 14.7 µM (active); in assay [19], 5.85 µM (active); in [7], 14.7 µM (active); in assay [8] it was 16.5 µM (active). Also, the Potency entry in assay [9], in assay [11], in assay [12] and in assay [15] was “inactive” throughout.

As to `OC(CCN1CCCCC1)(c1ccccc1)C1CC2C=CC1C2` (configuration not stated), the Potency entry in assay [16] and in assay [17] was “inactive” in each case.

As to `NCCc1ccc(O)c(O)c1`, the Potency in assay [16] is 44.7 µM (active).

In the case of `CS(=O)(=O)c1cccc(CNc2nc(Nc3ccc4c(c3)CCC(=O)N4)ncc2C(F)(F)F)c1`, the Potency in assay [16] is 56.2 µM (active).

As to `CC(C)C[C@H](NC(=O)[C@@H](O)[C@H](N)Cc1ccccc1)C(=O)O`, the Potency entry in assay [16] and in assay [17] was “inactive” each time.

As for `COc1cc2nccc(Oc3ccc(NC(=O)NC4CC4)c(Cl)c3)c2cc1C(N)=O`, the Potency in [1] was 26.1 µM (active); in assay [7] it was 14.7 µM (active); in assay [12], 14.7 µM (active). Further, the Potency result in assay [4], in assay [5], in assay [6], in [9], in assay [13] and in [15] was “inactive” each time.

Consider `CCOC(=O)C1=C[C@]2(CC)CCCN3CCc4c(n1c1ccccc41)[C@@H]32`, for which, in assay [16], the Potency entry was “inactive”.

As for `CCn1cc(C(=O)O)c(=O)c2cc(F)c(N3CCNC(C)C3)c(F)c21` (configuration not stated), the Potency in assay [16] was 56.2 µM (active); with Furin (Homo sapiens), 24.1 µM (active); in assay [17], 26.7 µM (active).

As to `CC(C)NCC(O)COc1ccc(COCCOC(C)C)cc1` (configuration not stated), the Potency result in [16] and in assay [17] was “inactive” throughout.

As for `O=c1n(CCCN2CCN(c3cccc(Cl)c3)CC2)nc2ccccn12`, the values for the Potency (in assay [16]; with Furin (Homo sapiens); in assay [17]) were 79.4 µM (active), 24.1 µM (active) and 26.7 µM (active), respectively.

On to `C[C@]1(c2nc3c(C(N)=O)cccc3[nH]2)CCCN1`, for which the Potency result in assay [18], in [3], in assay [4], in assay [5], in assay [6] and in assay [8] was “inactive” in each case. Besides, the Potency entry in [9], in assay [10], in [11], in [12], in assay [13] and in [14] was “inactive” in each case. The Potency result in [15] was “inactive”. The Potency in [7] is 18.5 µM (active).
